Where “and” joins values, the source holds several entries; their conditions need not be identical. Equal values may be shown once. Where a name gives a salt, the structure may show the parent alone.
Key:
Test in all cases: cell viability relative to vehicle control; higher = less cytotoxic
Conditions in all cases: 10 µM
K562 = tested on: K562
Outline: (§1)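 CRISPR-edited SRSF2 P95 mutant and isogenic wild-type clones of four leukaemia lines were screened against Selleck bioactive, kinase and epigenetic probe libraries, with identity-inconsistent compounds removed. Compounds were acoustically dispensed into 384-well plates at a single 10 µM dose, with 2000 cells in 50 µL medium per well. After 48 h, supernatant was removed and CellTiter-Glo luminescence was read. Viability was expressed as percent of the on-plate DMSO vehicle control, analysed in Genedata Screener.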

MARIMO = tested on: MARIMO
Outline: as §1

MOLM14 = tested on: MOLM14
Outline: as §1

OCI-AML2 = tested on: OCI-AML2
Outline: as §1

Row | Structure (SMILES) | cell viability (K562; SRSF2 genotype: SRSF2 P95H/wt) | cell viability (K562; SRSF2 genotype: SRSF2 wt/wt) [%] | cell viability (MARIMO; SRSF2 genotype: SRSF2 P95H/wt) [%] | cell viability (MARIMO; SRSF2 genotype: SRSF2 wt/wt) [%] | cell viability (MOLM14; SRSF2 genotype: SRSF2 P95H/wt) [%] | cell viability (MOLM14; SRSF2 genotype: SRSF2 wt/wt) [%] | cell viability (OCI-AML2; SRSF2 genotype: P95H/wt) [%] | cell viability (OCI-AML2; SRSF2 genotype: wt/wt) [%]
1 | O=c1c2cc(O)c(O)cc2oc2cc(O)c([C@@H]3O[C@H](CO)[C@@H](O)[C@H](O)[C@H]3O)c(O)c12 [Mangiferin] | 106% and 96.7% | 99.3 | 97.7 | 104 | 103 | 104 | 86.5 | 102
2 | O=C1c2c(O)cc(O)cc2OC(c2ccc(O)c(O)c2)C1O (stereo not drawn) [Taxifolin (Dihydroquercetin)] | 97.9% and 94.4% | 91.6 | 91.9 | 96.5 | 100 | 101 | 93.5 | 96
3 | COC1CCN(C(=O)c2cc(Cc3n[nH]c(=O)c4ccccc34)ccc2F)CC1 | 78.6% and 83.8% | 86 | 81.5 | 97.1 | 57.9 | 34.7 | 51.2 | 62.1
4 | Cc1cc(C)nc(NC(=S)N2CCN(Cc3ccc(C(F)(F)F)cc3)CC2)c1 | 71.2% and 80.6% | 73.2 | 67.4 | 64.5 | 77.3 | 86.6 | 37.8 | 54
5 | CC(=O)Oc1c(C)c(C)c2c(c1C)CCC(C)(CCC[C@H](C)CCC[C@H](C)CCCC(C)C)O2 (stereo partly drawn) [Vitamin E Acetate] | 105% and 103% | 106 | 102 | 103 | 103 | 106 | 105 | 94.2
6 | O=C(O)C1=CO[C@@H](O[C@@H]2O[C@H](CO)[C@@H](O)[C@H](O)[C@H]2O)[C@@H]2C(CO)=CC[C@H]12 [Geniposidic acid] | 105% and 91.2% | 93.8 | 89.8 | 105 | 92.5 | 91.6 | 90.8 | 107
7 | CC(C)=CCc1cc2c(cc1O)O[C@H](c1ccc(O)cc1)CC2=O [Bavachin] | 95.2% and 87.3% | 100 | 96.5 | 99.5 | 111 | 109 | 101 | 114
8 | CC(=O)O[C@]1(C(C)=O)CC[C@H]2[C@@H]3C[C@H](C)C4=CC(=O)C=C[C@]4(C)[C@@]3(F)[C@@H](O)C[C@@]21C [Fluorometholone Acetate] | 93.4% and 95.3% | 85.4 | 96.4 | 105 | 97.6 | 93.5 | 99.5 | 113
9 | C[C@@]12C[C@H](c3ccoc3)O[C@@]13C[C@H](OC3=O)[C@H]1[C@H]2C[C@@H]2C[C@H]1C(=O)O2 [Diosbulbin B] | 103% and 104% | 102 | 105 | 108 | 108 | 110 | 102 | 101
10 | COc1ccc(CCc2cc(OC)c(OC)c(OC)c2)cc1O [Erianin] | 10.3% and 30.2% | 25.3 | 6.09 | 6.67 | 1.16 | 1.16 | 1.03 | 2.9
11 | CC[N+](CC)(CC)CCOc1cccc(OCC[N+](CC)(CC)CC)c1OCC[N+](CC)(CC)CC [Gallamine triethiodide (Flaxedil)] | 96% and 97.9% | 91.8 | 101 | 96.8 | 101 | 99.5 | 99 | 95.4
12 | C[n+]1c2n(c(=O)c3ccccc31)CCc1c-2[nH]c2ccccc12 [Dehydroevodiamine hydrochloride] | 94.4% and 99.8% | 89.2 | 91.7 | 100 | 92.8 | 92.9 | 86.8 | 96.2
13 | COCCCOc1cc(C[C@@H](C[C@H](N)[C@@H](O)C[C@H](C(=O)NCC(C)(C)C(N)=O)C(C)C)C(C)C)ccc1OC [Aliskiren Hemifumarate] | 104% and 99.9% | 95.5 | 92.3 | 101 | 91.8 | 98.7 | 92.5 | 106
14 | CC(=O)N[C@@H](CS)C(=O)O [Acetylcysteine] | 101% and 97.9% | 95.6 | 97.5 | 92.6 | 97 | 97.5 | 102 | 98
15 | C=C1[C@H](O)C[C@H]2[C@@H](/C=C(\C)C(=O)[C@@]3(O)C[C@H](C)[C@H](O)[C@@H]3[C@H]1O)C2(C)C | 98.1% and 92% | 99 | 93.7 | 100 | 99.8 | 98.1 | 93.9 | 101
16 | Cc1cc([C@@H](C)Nc2ccccc2C(=O)O)c2nc(N3CCOCC3)cc(=O)n2c1 | 88.7% and 86.4% | 89.2 | 66.9 | 66.3 | 49.6 | 48.3 | 49.8 | 56.1
17 | Cc1ccc([N+](=O)[O-])cc1S(=O)(=O)N(C)/N=C/c1cnc2ccc(Br)cn12 | 28.6% and 22.3% | 21 | 7.47 | 3.68 | 0.68 | 0.5 | 1.7 | 17.4
18 | O=C(O)[C@H](O)c1ccccc1 [(R)-(-)-Mandelic acid] | 94% and 92.9% | 89.4 | 91.2 | 105 | 91.8 | 92.6 | 98.2 | 106
19 | O=C(N[C@H](CO)[C@H](O)c1ccc([N+](=O)[O-])cc1)C(Cl)Cl [Chloramphenicol (Chloromycetin)] | 92.7% and 92% | 94.8 | 104 | 106 | 95.6 | 96.8 | 96 | 103
20 | c1ccc2c(CCNc3ccc(Nc4ccncc4)cc3)c[nH]c2c1 | 28.3% and 44.5% | 46 | 21.3 | 44.4 | 0.51 | 0.5 | 0.66 | 2
21 | CC(C)OC(=O)CCC/C=C\C[C@@H]1[C@@H](/C=C/C(F)(F)COc2ccccc2)[C@H](O)C[C@@H]1O [Tafluprost] | 85.8% and 90.8% | 92.1 | 85 | 96.2 | 89.3 | 97.7 | 90.6 | 95

Row | Structure (SMILES) | cell viability (K562; SRSF2 genotype: SRSF2 P95H/wt) | cell viability (K562; SRSF2 genotype: SRSF2 wt/wt) [%] | cell viability (MARIMO; SRSF2 genotype: SRSF2 P95H/wt) [%] | cell viability (MARIMO; SRSF2 genotype: SRSF2 wt/wt) [%] | cell viability (MOLM14; SRSF2 genotype: SRSF2 P95H/wt) [%] | cell viability (MOLM14; SRSF2 genotype: SRSF2 wt/wt) [%] | cell viability (OCI-AML2; SRSF2 genotype: P95H/wt) [%] | cell viability (OCI-AML2; SRSF2 genotype: wt/wt) [%]
22 | Cc1cc(=O)[nH]c(=S)[nH]1 [Methylthiouracil] | 99.3% and 106% | 90.5 | 96.7 | 107 | 99.9 | 103 | 95.5 | 104
23 | CCCS(=O)(=O)Nc1ccc(F)c(C(=O)c2c[nH]c3ncc(Cl)cc23)c1F | 87.6% and 92.7% | 94.9 | 72.2 | 88.4 | 81.4 | 88.1 | 99.2 | 105
24 | CCCCCCCN(CC)CCCC(O)c1ccc(NS(C)(=O)=O)cc1 (stereo not drawn) [Ibutilide fumarate] | 87.6% and 106% | 93.2 | 91.6 | 107 | 97.9 | 103 | 97.9 | 96.4
25 | OCCOCCN1CCN(C(c2ccccc2)c2ccc(Cl)cc2)CC1 (stereo not drawn) [Hydroxyzine 2HCl] | 90.8% and 99.8% | 96.4 | 85.2 | 88.6 | 86.6 | 95 | 95.4 | 86.1
26 | COc1cc(Nc2ncc(F)c(Nc3ccc4c(n3)NC(=O)C(C)(C)O4)n2)cc(OC)c1OC [R406(free base)] | 95% and 101% | 104 | 72.2 | 85.1 | 25.2 | 16 | 42.1 | 56.3
27 | CC(C)=CCC[C@](C)(O[C@@H]1O[C@H](CO)[C@@H](O)[C@H](O)[C@H]1O)[C@H]1CC[C@]2(C)[C@@H]1[C@H](O)C[C@@H]1[C@@]3(C)CC[C@H](O)C(C)(C)[C@@H]3[C@@H](O[C@@H]3O[C@H](CO)[C@@H](O)[C@H](O)[C@H]3O[C@@H]3OC[C@@H](O)[C@H](O)[C@H]3O)C[C@]12C [Notoginsenoside R1] | 98.4% and 101% | 94.8 | 106 | 104 | 106 | 103 | 94.6 | 96.7
28 | CCCS(=O)(=O)Nc1ccc(F)c(C(=O)c2c[nH]c3ncc(-c4ccc(Cl)cc4)cc23)c1F [Vemurafenib (PLX4032, RG7204)] | 92.8% and 102% | 94.8 | 92.6 | 106 | 102 | 108 | 111 | 105
29 | CN1CCN(c2cccc(Nc3nc4c(-c5ccc(S(C)(=O)=O)cc5)cccn4n3)c2)CC1 | 68% and 76.9% | 70.5 | 67.1 | 67.8 | 3.24 | 3.52 | 11.9 | 22.6
30 | Cc1ncc(Cl)cc1NCc1ccc(C(=O)N[C@@H](CC2CCCC2)C(=O)NC2CC2)s1 | 82.9% and 83.4% | 82.1 | 76.2 | 94 | 65 | 66.1 | 72.9 | 71.3
31 | CCN(CC)CCOc1ccc(C(=C(Cl)c2ccccc2)c2ccccc2)cc1 [Clomifene citrate (Serophene)] | 37.2% and 36.3% | 62.6 | 57.2 | 61.7 | 50.8 | 60.9 | 54.5 | 52.3
32 | COc1cccc(OC)c1C(=O)OCc1cc(O)ccc1O[C@@H]1O[C@H](CO)[C@@H](O)[C@H](O)[C@H]1O [Curculigoside] | 101% and 106% | 106 | 110 | 104 | 105 | 105 | 115 | 109
33 | Cc1cc2c(C(=O)NCC(C)c3ccccc3)c(O)c(O)cc2c(O)c1-c1c(C)cc2c(C(=O)NCC(C)c3ccccc3)c(O)c(O)cc2c1O (stereo not drawn) [Sabutoclax] | 1.68% and 1.16% | 2.42 | 12.7 | 13.8 | 22.8 | 13.7 | 22.6 | 36
34 | O=C(O)Cc1cccc2ccccc12 [Potassium 1-Naphthaleneacetate] | 92.5% and 95.9% | 97 | 97.4 | 97.8 | 90.8 | 95.4 | 103 | 98.8
35 | O=c1[nH]cnc2ccccc12 [4-Hydroxyquinazoline] | 99.8% and 93.6% | 96.8 | 93.8 | 92.2 | 106 | 95.5 | 99.6 | 92.6
36 | CC1(C)CC[C@]2(C(=O)O)CC[C@]3(C)C(=CC[C@@H]4[C@@]5(C)C[C@@H](O)[C@H](O)C(C)(C)[C@@H]5CC[C@]43C)[C@@H]2C1 [Maslinic acid] | 84.2% and 80.1% | 84.5 | 91.3 | 108 | 90.7 | 86.9 | 77 | 82.2
37 | OC[C@@H](O)[C@@H](O)[C@H](O)[C@H](O)CO [D-Mannitol (Osmitrol)] | 98% and 97.7% | 106 | 107 | 116 | 107 | 109 | 97 | 100
38 | O=C(O)c1cccnc1 [Niacin (Nicotinic acid)] | 108% and 98.1% | 109 | 99.3 | 111 | 103 | 101 | 74 | 78.7
39 | C[C@]12CC[C@@H]3c4ccc(O)cc4CC[C@H]3[C@@H]1C[C@@H](O)[C@@H]2O [Estriol] | 104% and 92.3% | 87.9 | 86.4 | 99.5 | 101 | 99.9 | 91 | 101
40 | C[C@@H](Oc1cc(-n2cnc3ccc(CN4CCN(C)CC4)cc32)sc1C(N)=O)c1ccccc1C(F)(F)F | 31.9% and 32.9% | 34.1 | 35.9 | 34.3 | 16.8 | 7.12 | 4.11 | 17.1
41 | CO[C@@H]1[C@H](OC(=O)/C=C/C=C/C=C/C=C/C(=O)O)CC[C@]2(CO2)[C@H]1[C@@]1(C)O[C@@H]1CC=C(C)C [Fumagillin] | 77.1% and 77.5% | 72.3 | 51.5 | 69.4 | 50.9 | 50.5 | 72.4 | 63
